Screens from PubChem BioAssay.
Cy5 interf NS3h: counter-screen for HCV NS3 helicase inhibitors: fluorescence interference; AID 720488; Cy5-dT15 DNA with NS3h; actives lie on both sides; signal over control mean, under 1 quenches; fluorescence interference ratio at 100 µM; 6% of 16,000 active;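 active = compound fluorescence over control fluorescence at most 0.8, a quencher, or at least a set upper limit, an enhancer; inactive = ratio between 0.8 and the set upper limit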
HCV NS3h FP: hepatitis C NS3 helicase inhibition, primary screen | NS3h Cy5-dT15 DNA binding, fluorescence polarization | inhibition, % at 100 µM | 1.6% of 16,000 active | AID 687043;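 active = inhibition above the average over every tested compound plus 3 SD, cut at about 40% in these data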
An asterisk follows results filed as active. This is a sample that favours compounds with a hit; in the whole collection about 7.6% have one here.

SMILES	Cy5 interf NS3h	HCV NS3h FP
CCOc1ccc(CN2CCN(C(=O)CC(C)C)CC2)cc1	0.956	-15.6
Cc1cc(C)n(C(=O)CNC(=O)c2ccc(F)cc2)n1	1	8.2
O=C(Nc1ccccc1)Nc1nnc(-c2ccccc2)s1	1.1	6.9
COc1ccc(-c2cc(C(F)(F)F)n3nc(C(=O)N4CCc5ccccc5C4)cc3n2)cc1	0.971	9.4
O=C(CC(Nc1ccc([N+](=O)[O-])cc1)c1ccc(Cl)cc1)c1ccc(Cl)cc1 (stereo not drawn)	1.06	10.0
O=C1NC(=S)N(c2ccccc2)C(=O)/C1=C/c1ccc(O)c(Cl)c1	1.24*	10.0
CCOCCOC(=O)c1ccc(NC(=O)c2cccnc2)cc1	1.03	-5.5
COc1ccc(CNC(=O)C(=O)NCc2ccccc2)cc1	0.732*	10.5
O=C(NC(=S)Nc1ccc(O)c(-c2nc3ccccc3o2)c1)c1ccco1	1.09	-6.3
O=C(O)CSCc1cccc([N+](=O)[O-])c1	0.702*	5.0
O=C(O)CCN1C(=O)/C(=C/c2cccc(OCc3ccccc3)c2)SC1=S	1.1	17.9
CN(C)c1ccc(C2C(=C(O)c3ccc(Cl)cc3)C(=O)C(=O)N2C)cc1 (stereo not drawn)	1.04	-0.7
O=C(c1ccccc1)N1CCN(C(=O)c2nn3c(C(F)(F)F)cc(-c4cccs4)nc3c2Br)CC1	0.71*	9.6
COC(=O)c1cc(-c2ccc(/C=C(\C#N)c3nc4ccccc4[nH]3)o2)ccc1Cl	1.03	3.5
C=CCN1C(=O)/C(=C\c2ccc(OC)cc2)SC1=Nc1ccccc1	0.792*	1.7
Cn1c(-c2ccc(-c3nc4cnccc4n3C)cc2)nc2cnccc21	1.21*	-2.2
N#Cc1cn(-c2ccccc2)nc1-c1cccs1	1.08	17.4
CC1(C)C(c2ccccc2)=NC(c2ccccc2O)N1O (stereo not drawn)	1.07	-4.1
O=C(Nc1ccc(Cl)cc1Cl)c1ccccc1F	1.06	2.2
O=C(O)CN1C(=O)c2cccc3c(Br)ccc1c23	1.05	6.8
CC1CC(O)N(c2ccccc2)C(=S)N1 (stereo not drawn)	0.774*	16.8
Cc1ccc2[nH]c(O)c(N=Nc3ccc([N+](=O)[O-])cc3[N+](=O)[O-])c2c1Br	0.741*	16.8
CCc1nnc(NS(=O)(=O)c2ccc(NC(=S)NC(=O)/C=C/c3ccc(C(C)C)cc3)cc2)s1	0.919	43.9*
CCOC(=O)c1sc(NC(=O)c2cc3n(n2)C(C(F)(F)F)CC(c2ccc4c(c2)OCO4)N3)c(C(=O)OCC)c1C (stereo not drawn)	1.02	2.3
Cc1c(Cl)cccc1NC(=O)Cn1cnc([N+](=O)[O-])n1	1.05	5.4
SMILES	Cy5 interf NS3h	HCV NS3h FP
O=c1[nH]c(=O)n(-c2cccc(C(F)(F)F)c2)c(O)c1C=C1C=CC=N1	0.97	27.0
O=C(NCc1ccccc1Cl)c1ccccc1I	1.08	6.8
Cc1cc(C)cc(NC(=O)c2ccc(F)cc2)c1	1.02	11.9
CCCCOC(=O)c1cccc(C(=O)O)n1	1.02	-1.4
CS(=O)(=O)N(Cc1ccc(C(=O)NCCSc2ccccn2)cc1)c1ccccc1	1.06	17.9
O=C1NN(c2ccc(Cl)c(Cl)c2)C(=O)/C1=C/c1ccc(Cl)c([N+](=O)[O-])c1	0.87	36.6
CCC(C(C)=O)C(=O)Nc1ccccc1 (stereo not drawn)	0.965	-1.6
CN(C)c1ccc(NC(=O)COc2ccc(Cl)cc2Cl)cc1	1.14	9.7
O=c1/c(=C/c2ccccc2OS(=O)(=O)c2ccccc2[N+](=O)[O-])sc2nc3ccccc3n12	0.9	-2.6
Cc1c(Cl)cccc1NC(=O)/C(C#N)=C/c1ccc(-c2ccc(C(=O)O)cc2)o1	1.07	17.3
COC(=O)C(=Cc1cc(Br)c(OCc2ccc([N+](=O)[O-])cc2)c(OC)c1)C(=O)OC	0.75*	5.9
COc1ccc(NC(=O)COc2ccccc2OC)c(OC)c1	0.992	7.5
O=[N+]([O-])c1ccc(NCCCNS(=O)(=O)c2ccccc2)c(C(F)(F)F)c1	1.05	7.3
CCOc1ccc(NC(=O)CC2S/C(=N/N=C\c3ccc(O)c(OC)c3)NC2=O)cc1 (stereo not drawn)	1.1	-15.5
O=C1C=CC(=O)N1c1ccccc1SC(F)(F)F	0.791*	45.3*
O=C(O)CCN1C(=O)/C(=C/c2ccc(Cl)c([N+](=O)[O-])c2)SC1=S	0.696*	21.7
Cc1ccc(CNC(=O)C(=O)NCc2ccccc2)cc1	1.25*	9.1
COc1cc(/C=C2\C(=O)NN(c3ccccc3)C2=O)ccc1OCc1ccccc1F	0.565*	35.6
COc1cc(C=C2C(=O)NC(=S)NC2=O)ccc1OCCOc1ccc(C(C)(C)C)cc1	0.889	17.5
COc1cc(/C=N\N2C(=O)c3ccccc3C2=O)c([N+](=O)[O-])cc1OC	0.834	26.1
CC(=O)C(C(C)=O)C1=CC(=O)C(=O)c2ccccc21	0.526*	5.9
CCOc1ccccc1NC(=O)c1ccc(N(Cc2ccc(Cl)cc2)S(C)(=O)=O)cc1	1.04	0.4
O=C(Cc1ccc(Cl)cc1)NCCN1CCOCC1	0.908	29.8
CCCCCCCC(=O)CCCC(=O)Nc1ccc(C)cc1	0.942	4.6
CC1=NN(C(=O)c2cocc2C)C(O)(C(F)(F)F)C1 (stereo not drawn)	1.05	2.2
SMILES	Cy5 interf NS3h	HCV NS3h FP
CC(C)(C)CC(C)(C)NC(=O)c1ccc2nccnc2c1	0.609*	4.0
Cc1ccc(N=Cc2ccc([N+](=O)[O-])s2)c(C)c1	0.8*	28.8
COc1ccccc1C1NC(=O)NC(C)=C1C(=O)Nc1cccc(Cl)c1 (stereo not drawn)	1.01	-4.9
CC(C)Oc1nc(-c2ccc(Br)cc2)nc2ccccc12	0.966	4.2
CCCCOP(=O)(CC(=O)OC)CC(=O)OC	1	-2.3
O=C(CCN1C(=O)c2ccccc2C1=O)Nc1ccccc1C(=O)N1CCCC1	0.702*	3.1
CC(C)(C)C1=NN(C(=O)c2ccc([N+](=O)[O-])cc2)C(O)(C(F)(F)F)C1 (stereo not drawn)	0.672*	15.0
CCCN(CCC)C(=O)c1ccccc1NC(=O)c1cccnc1	1.01	4.0
COc1cc(C(=O)Nc2ccccc2OC(C)C)cc(OC)c1OC	1.05	11.8
NC(=O)c1cc(NC(=O)C(F)(F)F)c(Cl)cc1Cl	1.14	-7.2
COC(=O)CN(c1ccccc1)S(=O)(=O)c1ccccc1[N+](=O)[O-]	0.922	9.4
O=C(Nc1nccs1)c1cccc(NC(=O)c2cccs2)c1	0.709*	32.1
COc1ccc(-n2nc3cc(C)c(NC(=O)c4ccco4)cc3n2)cc1	1.06	24.4
O=C(O)c1cccc2c(Br)ccc(C(=O)O)c12	0.677*	3.1
Cc1ccc(CN2CCN(/N=C\c3ccccc3C)CC2)cc1	0.988	8.8
Cc1ccc(OCC(=O)Nc2c(C)cc(Br)cc2C)cc1C	0.965	-0.7
O=C(CC(c1ccccc1)c1ccccc1)Nc1ccc(Cl)cn1	0.655*	8.7
CC(=O)C(C(=O)c1ccccc1)C1(O)C(=O)Nc2ccccc21 (stereo not drawn)	0.787*	-3.4
CCCN(CCC)C(=O)c1ccccc1NC(=O)c1ccccc1Cl	1.01	-11.5
C/C(=C\C(=O)c1ccccc1)Nc1cc(C)ccc1Cl	0.956	10.6
CC1CCN(S(=O)(=O)c2ccc(NC(=O)c3ccc(-c4ccccc4)cc3)cc2)CC1	1.36*	-53.6
